The text below walks through data of the supplement of paper PMC6518042.

The test system of the first assay is Pectobacterium parmentieri SCC3193. Put plainly: DuctApe activity index (growth/respiration on compound as sole nutrient source, blank-subtracted) (activity index (0-3)); higher = stronger utilization of the compound, active = 3 or more. The conditions noted are these: nutrient role (plate category): carbon. The protocol: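 Biolog Phenotype Microarray plates PM1, PM2A (carbon), PM3 (nitrogen) and PM4 (phosphorus/sulfur) inoculated with P. parmentieri SCC3193 in M9-C minimal salts medium with Biolog dye A, and read in the OmniLog for 46 h. Each well was tested in triplicate and the experiment was run twice. DuctApe computed a blank-subtracted activity index (AV, 0-3) from the mean curves; growth is positive at AV >= 3 and negative at AV <= 2.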
On to `NCCc1ccccc1` [Phenylethylamine], for which the DuctApe activity index was 0 (inactive).
As for `O=C(O)CCCO` [g-Hydroxybutyric acid], the DuctApe activity index was 0 (inactive).
As for `NCCc1ccc(O)cc1` [Tyramine], the DuctApe activity index is 0 (inactive).
Still for that read-out and setting: the same measure for `NCC(O)c1ccc(O)cc1` (racemic) [D,L-Octopamine]: 0 (inactive); for `O=C(O)CC(Br)C(=O)O` (centres undefined) [Bromosuccinic acid]: 3 (active); for `N#C[C@H](O[C@@H]1O[C@H](CO[C@@H]2O[C@H](CO)[C@@H](O)[C@H](O)[C@H]2O)[C@@H](O)[C@H](O)[C@H]1O)c1ccccc1` [Amygdalin]: 0 (inactive).

Staying with this assay, now noted: nutrient role (plate category): nitrogen.
Turning to `O=C1NC(=O)C(=O)C(=O)N1` [Alloxan], the DuctApe activity index is 0 (inactive).
On the same count and under the same terms, the same measure for `O=[N+]([O-])O` [Nitrate]: 0 (inactive).
On to `NCCc1ccccc1` [b-Phenylethylamine], for which the DuctApe activity index was 0 (inactive).
With `CCN` [Ethylamine], the DuctApe activity index is 0 (inactive).
As for `NCCc1ccc(O)cc1` [Tyramine], the DuctApe activity index is 0 (inactive).
For `CN` [Methylamine], the DuctApe activity index is 0 (inactive).

Staying with this assay, now noted: nutrient role (plate category): phosphate & sulphur.
With `O=PO` [Hypophosphite], the DuctApe activity index was 0 (inactive).
`CCSCCC(N)C(=O)O` (racemic) [DL-Ethionine]: the DuctApe activity index was 0 (inactive).
As to `CCOP(=O)(OCC)OCC` [Triethyl Phosphate], the DuctApe activity index is 0 (inactive).
For the compound `CN(CC(=O)O)C(=N)NP(=O)(O)O` [Phosphocreatine], the DuctApe activity index is 2 (inactive).
Consider `OP(O)(O)=S` [Thiophosphate], for which the DuctApe activity index is 1.5 (inactive).
For the compound `NCCP(=O)(O)O` [2-Aminoethyl Phosphonic acid], the DuctApe activity index is 0 (inactive).
Turning to `OP(O)(=S)S` [Dithiophosphate], the DuctApe activity index was 1.5 (inactive).
